From PubChem BioAssay AID1477 (National Center for Advancing Translational Sciences (NCATS), 2009)
The whole screen tested about 230,000 compounds, of which fewer than 10 were called active. Roughly 3% stayed inconclusive and do not appear here. The call rests on the fitted dose curve; in most records, active means well fitted curve in the direction sought with a large enough effect; inconclusive means small, poorly fitted or top-dose-only effect, or effect the other way, or another doubt; inactive means no such curve, though single readings can be large or run the other way. A selection follows.

Each molecule was assayed against Runt-related transcription factor 1 (Homo sapiens) + Core-binding factor subunit beta (Homo sapiens) (UniProt Q01196+Q13951) (assay: qHTS Assay for Compounds Blocking the Interaction Between CBF-beta and RUNX1 for the Treatment of Acute Myeloid Leukemia). Conditions: AlphaScreen CBFb-His/RUNX1-biotin binding, biochemical; series mostly up to 59.8 µM; activity, negative = inhibition: at the top concentration.
Text: NIH Chemical Genomics Center [NCGC]
NIH Molecular Libraries Probe Production centers Network [MLPCN]
Assay Submitter (PI): Paul Liu
Core Binding Factor (CBF) abnormalities are associated with 20-25% of all acute myeloid leukemias (AML), of which 5-10% are further sub classified as acute myelomonocytic leukemia with eosinophilia, also known as M4Eo in the FAB classification scheme. This subtype of leukemia is usually associated with chromosome 16 inversion (p13:q22). Chromosome 16 inversion results in formation of the fusion oncogene CBFB-MYH11, which encodes the fusion protein CBF-beta-SMMHC.
It has been hypothesized that the interference of CBF-beta and RUNX1 binding could have therapeutic implications for patients with CBF mediated leukemias. We developed a CBF-beta and RUNX1 binding assay in AlphaScreenTM format and optimized it for high throughput screening to search for inhibitors. The goal of this project is to screen MLPCN's compound collection (MLSMR) for identifying the inhibitors of the interaction between CBF-beta and RUNX1 proteins as research probes. If these probes work well in the animal models, the ultimate goal of this project is to development a new drug treatment for this disease.
This assay can not be used to assess how apparent inhibitors interfere with protein binding, and whether inhibitors specifically bind to either protein. Disruption of this protein-protein interaction, through any mechanism, is the intended target activity.
NCGC Assay Protocol Summary:
Step, Parameter, Description
(1) Reagent, 3 uL CBFb-His/RUNX1-biotin mix incubated together for 20 minutes at room temperature (30 nM each)
(2) Compound or control, 23 nL compound stock solution
(3) Incubation, 15 minutes at Room temperature
(4) Reagent, 1 uL 50 ng each of beads (Nickel beads and streptavidin beads)
(5) Incubation, 90 minutes at Room temperature
(6) Detection, Excitation=365 nm Emission=440 nm, Envision reader in AlphaScreenTM mode
Keywords: MLSMR, MLPCN, NIH Roadmap, qHTS, NCGC, Core binding factor, CBF, CBF-beta, Acute myeloid leukemia
Further: % of control where 0% means no effect.

Chain of Runt-related transcription factor 1 (Homo sapiens) + Core-binding factor subunit beta (Homo sapiens) (Q01196 whole entry, looked up): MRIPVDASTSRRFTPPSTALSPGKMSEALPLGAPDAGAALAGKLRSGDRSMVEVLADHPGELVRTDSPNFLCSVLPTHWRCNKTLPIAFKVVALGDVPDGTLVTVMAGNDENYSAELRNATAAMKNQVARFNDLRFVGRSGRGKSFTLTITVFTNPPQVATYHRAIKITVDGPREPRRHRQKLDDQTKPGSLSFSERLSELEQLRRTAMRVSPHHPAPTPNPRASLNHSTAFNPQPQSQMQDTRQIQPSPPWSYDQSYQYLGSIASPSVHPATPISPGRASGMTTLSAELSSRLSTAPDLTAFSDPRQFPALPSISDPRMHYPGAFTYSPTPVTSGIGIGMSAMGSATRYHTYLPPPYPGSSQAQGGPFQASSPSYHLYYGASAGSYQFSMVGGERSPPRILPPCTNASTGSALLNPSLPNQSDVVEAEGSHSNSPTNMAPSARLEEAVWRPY
Chain of Runt-related transcription factor 1 (Homo sapiens) + Core-binding factor subunit beta (Homo sapiens) (Q13951 whole entry, looked up): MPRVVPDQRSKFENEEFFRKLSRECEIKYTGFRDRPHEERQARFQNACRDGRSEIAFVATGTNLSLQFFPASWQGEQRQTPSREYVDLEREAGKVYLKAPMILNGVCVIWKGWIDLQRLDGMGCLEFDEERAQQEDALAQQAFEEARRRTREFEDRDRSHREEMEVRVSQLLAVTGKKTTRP

activity, negative = inhibition, inactive:
O=C(c1ccccc1)c1cc(-c2ccccn2)c(N2CCOCC2)s1 14.4%
CC1CN(c2nc(Nc3ccccc3)nc(N)c2[N+](=O)[O-])CC(C)O1 (stereo not drawn) -9.51%
OCCC#Cc1ccc(CN2CCN(Cc3ccsc3)C(CCO)C2)cc1 (stereo not drawn) -9.41%
O=C(O)c1ccc(/C=C2/SC(=S)N(c3cccc(C(F)(F)F)c3)C2=O)cc1 7.05%
COc1ccc2nc(NC(=O)NC3CCCCC3)sc2c1 -3.84%
COc1ccc(Br)cc1C1C2C=CCC(C)C2C(=O)N1Cc1ccccc1 (stereo not drawn) 5.58%
COc1cc(C(=O)NCc2nnc(SCC(=O)Nc3nc4ccc(C)cc4s3)o2)cc(OC)c1OC -20.9%
COCc1cc(=O)[nH]c(-c2ccc(C(F)(F)F)cc2)n1 2.05%
COc1ccc(N2C(=O)/C(=C\c3ccco3)N=C2SCC(N)=O)cc1Cl -24%
COc1ccc(Cl)cc1NC(=O)NC(C)C(C)(C)C (stereo not drawn) 14.5%
CC(C)=CCC[C@]1(C)[C@@H](CC=C(C)C)C[C@@]2(CC=C(C)C)C(=O)[C@]1(C(=O)C(C)C)C(=O)C(CC=C(C)C)=C2O -1.66%
COc1ccc(/C=C/C(=O)Nc2ccc(C)cc2)cc1S(=O)(=O)N1CCOCC1 1.34%
Cc1ccc(CNC(=O)C2(C(F)(F)F)C/C(=C\CCO)CCCO2)o1 (stereo not drawn) 0.93%
C[C@H]1CCC[C@@]2(C)CCCC[C@]12O -0.847%
Oc1ccc(-c2c(-c3ccccc3)nn3c(C(F)(F)F)cc(C(F)(F)F)nc23)cc1 -29%
COc1ccc2oc(-c3cccc(NC(=O)CSc4ccc(Cl)cc4)c3)nc2c1 2.53%
CC[C@H](C)[C@@H](NC(=O)O[C@@H]1C(=O)c2cc(OC)ccc2O[C@H]1c1cccc(OC)c1)C(=O)OC 7.03%
COc1ccc(C2/C=C\CN(C(=O)c3ccc(C)cc3)C(Cc3ccccc3)C(=O)N2Cc2ccc(F)cc2)cc1 (stereo not drawn) -2%
H-EHIPA-OH 4.57%
COC(=O)C(CC(C)C)NS(=O)(=O)c1cc(Br)ccc1Br (stereo not drawn) 8.93%
Cc1ccc(C(=O)N/N=C\c2cc(Br)c(Br)o2)cn1 -16.1%
COc1ccc(C2/C=C\CN(CC(C)C)CC(=O)N2Cc2ccc(F)cc2)cc1 (stereo not drawn)
COc1ccc(C(=O)CSc2nnc(NC(=O)C3CC(=O)N(c4cccc(OC)c4)C3)s2)cc1 (stereo not drawn) 5.76%
COc1ccc(/C=N/NC(=O)Cn2cc(C(F)(F)F)ccc2=O)cc1 8.56%
COC(=O)c1c(NC(=O)CN(c2ccc(C)c(C)c2)S(C)(=O)=O)sc2c1CCCC2 -8.59%
COc1ccc(C(CCN2CCOCC2)c2c(OC)cc(OC)c3c2OC(=O)CC3c2ccc(OC)cc2)cc1 (stereo not drawn) -15.9%
COC(=O)c1nc2n(n1)C(c1ccc([N+](=O)[O-])cc1)C(C(=O)Nc1ccc(Cl)cc1)=C(C)N2 (stereo not drawn) -5.95%
O=C(COC(=O)c1ccc(S(=O)(=O)Nc2ccccc2)cc1)NCC1CCCO1 (stereo not drawn) 10.7%
C=C1CCN(Cc2ccc(OC)cc2)S(=O)(=O)c2ccccc21 13.9%
CC(C)C(NS(=O)(=O)c1ccc(-c2ccc(Br)cc2)cc1)C(=O)O (stereo not drawn) 9.65%
CCCC(O)(CCC)C(=O)NN(C(=O)CCl)c1cccc(C)c1 -3.73%
COc1ccc(C(=O)Nc2ccc(-n3nncc3C(C)(C)C)cc2)cc1 -0.753%
C=CCOC(=O)C(=C)C 2.23%
NCCCCC(N)C(=O)O (stereo not drawn) 4.1%
O=C(Cn1c(COc2ccccc2)nc2ccccc21)Nc1cc(Cl)c(Cl)cc1Cl -4.59%
C/C(=N\NC(=O)CNC(=O)C(c1ccccc1)c1ccccc1)c1ccc(C)cc1 -2.24%
COc1ccc(C(=O)NC2CCN(C(=S)NCCc3ccccc3)CC2)cc1 2.59%
O=C(Nc1cc(C(F)(F)F)ccc1Cl)c1cc2nc3c(c(C(F)(F)F)n2n1)CCCC3 3.04%
Cc1cc(OCCCCOc2ccc(C#N)cc2)ccc1[N+](=O)[O-] 15.6%
Cc1cc2c(cc1C)N(Cc1ccccc1)C1=NCCCN12 -4.11%
CCCc1cc(=O)[nH]c(SCC(=O)N2CCN(S(=O)(=O)c3ccc(C)cc3C)CC2)n1 14.9%
CCOC(=O)c1nn(-c2cccc(C)c2)cc1C(=O)c1ccccc1 -7.37%
COc1ccc(-c2nc3c(c4c2C[C@H](c2ccccc2)OC4)CN(C(=O)c2ccco2)CC3)c(C)c1 5.84% [at 13.1 µM]
COc1ccc(-c2ccc(OC(=O)NC3CCS(=O)(=O)C3)cc2)cc1 (stereo not drawn) 4.1%
COc1ccccc1/C=C/CN1CCC(CO)(Cc2ccccc2)CC1 3.97%
CC(=O)c1c(O)cc2n(c1=O)-c1ccc(Cl)cc1C2(C)C 1.82%
C/C(=C\c1ccccc1)C1NC(=O)c2c(sc3c2CCCC3)N1 (stereo not drawn) -0.931%
Cc1ccc(-n2cc(CN(C)Cc3nccn3C)c(-c3cccc(C)c3)n2)cc1 -15.4%
CC(/C=C/c1ccco1)=N/NC(=O)C1COc2ccccc2O1 (stereo not drawn) -3.74%
CCOc1cccc2c1OC1(CCCCC1)N1N=C(c3cccnc3)CC21 (stereo not drawn) 3.17%
OCCNCCOc1ccc(Cl)c(Cl)c1 -1.31%
Cc1c(CCO)c(=O)[nH]n1C(=O)c1c(F)cccc1F 0.745%
O=C1C[C@@H](c2ccc3ccccc3c2)N1S(=O)(=O)c1ccccc1[N+](=O)[O-] 9.98%
CCOC(=O)Cn1c(=O)sc2cccc(Cl)c21 5.32%
O=C(CC1C(=O)NCCN1Cc1ccc(-c2ccccc2)cc1)NCC1CCOCC1 (stereo not drawn) 1.5%
CCO[C@H]1OC(C(=O)Nc2ccccc2)=C[C@@H](C2CC2)[C@@H]1CCCO 11.9%
Cc1ccc2nc(-c3cccnc3)c(NC3CCCC3)n2c1 -13.5%
CCCCC/C=C\C/C=C\C/C=C\CCCCCCC(N)=O -2.43%
Cc1ccc(C2=NN(C(=O)COc3ncnc4ccccc34)C(c3ccco3)C2)cc1 (stereo not drawn) 9.21%
O=C(Cc1ccc(S(=O)(=O)N2CCCC2)s1)NC1CCCCCC1 -11%
O=C(Nc1ccc(-c2csc(Nc3cccc(C(F)(F)F)c3)n2)cc1)c1cccc(C(F)(F)F)c1 19.3%
CC[C@H](C)[C@H](NC(=O)[C@H](Cc1ccc(O)cc1)NC(=O)[C@@H](NC(=O)[C@H](CCCN=C(N)N)NC(=O)[C@@H](N)CC(=O)O)C(C)C)C(=O)N[C@@H](Cc1cnc[nH]1)C(=O)N1CCC[C@H]1C(=O)N[C@@H](Cc1ccccc1)C(=O)O 26.2%
COc1ccc(CCn2c(NN=C3CCCC3)nc3c2c(=O)[nH]c(=O)n3C)cc1 -24.2%
